The target of experiment [1] is Sphingosine kinase 1 (Homo sapiens) (UniProt Q9NYA1). The note with it: at 1 µM.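 Note: mean SPHK1 inhibition value reported from the GSK PKIS kinase panel screen.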
The target of experiment [2] is T1, Sphingosine kinase 2 (Homo sapiens) (UniProt Q9NRA0).
T1 sequence (whole entry): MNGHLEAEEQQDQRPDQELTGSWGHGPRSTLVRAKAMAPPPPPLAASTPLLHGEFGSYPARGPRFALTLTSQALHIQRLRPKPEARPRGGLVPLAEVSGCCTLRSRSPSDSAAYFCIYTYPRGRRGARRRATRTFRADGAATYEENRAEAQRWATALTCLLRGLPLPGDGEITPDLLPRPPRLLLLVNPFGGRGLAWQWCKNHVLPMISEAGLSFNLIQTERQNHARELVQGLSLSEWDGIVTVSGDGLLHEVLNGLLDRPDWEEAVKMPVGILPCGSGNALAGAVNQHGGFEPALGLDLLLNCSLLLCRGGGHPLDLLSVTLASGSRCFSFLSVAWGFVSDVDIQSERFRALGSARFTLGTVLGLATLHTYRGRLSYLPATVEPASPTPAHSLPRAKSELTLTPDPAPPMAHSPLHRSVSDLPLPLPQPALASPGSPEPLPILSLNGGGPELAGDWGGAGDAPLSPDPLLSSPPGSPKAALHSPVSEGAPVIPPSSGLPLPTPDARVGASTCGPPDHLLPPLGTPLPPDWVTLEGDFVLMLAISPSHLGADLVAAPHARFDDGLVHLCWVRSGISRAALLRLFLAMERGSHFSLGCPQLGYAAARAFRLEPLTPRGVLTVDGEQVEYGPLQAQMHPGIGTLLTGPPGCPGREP
The note with it: at 0.1 µM.

In experiment [3] the target is T1, Sphingosine kinase 2 (Homo sapiens). The note with it: at 1 µM.
Experiment [4] has as its target Casein kinase II subunit alpha (Homo sapiens) (UniProt P68400). The settings on record: at 0.1 µM.
The target is the same in experiment [5]. The settings on record: at 1 µM.
For experiment [6], the target named is T2, Inhibitor of nuclear factor kappa-B kinase subunit alpha (Homo sapiens) (UniProt O15111).
T2 sequence (whole entry): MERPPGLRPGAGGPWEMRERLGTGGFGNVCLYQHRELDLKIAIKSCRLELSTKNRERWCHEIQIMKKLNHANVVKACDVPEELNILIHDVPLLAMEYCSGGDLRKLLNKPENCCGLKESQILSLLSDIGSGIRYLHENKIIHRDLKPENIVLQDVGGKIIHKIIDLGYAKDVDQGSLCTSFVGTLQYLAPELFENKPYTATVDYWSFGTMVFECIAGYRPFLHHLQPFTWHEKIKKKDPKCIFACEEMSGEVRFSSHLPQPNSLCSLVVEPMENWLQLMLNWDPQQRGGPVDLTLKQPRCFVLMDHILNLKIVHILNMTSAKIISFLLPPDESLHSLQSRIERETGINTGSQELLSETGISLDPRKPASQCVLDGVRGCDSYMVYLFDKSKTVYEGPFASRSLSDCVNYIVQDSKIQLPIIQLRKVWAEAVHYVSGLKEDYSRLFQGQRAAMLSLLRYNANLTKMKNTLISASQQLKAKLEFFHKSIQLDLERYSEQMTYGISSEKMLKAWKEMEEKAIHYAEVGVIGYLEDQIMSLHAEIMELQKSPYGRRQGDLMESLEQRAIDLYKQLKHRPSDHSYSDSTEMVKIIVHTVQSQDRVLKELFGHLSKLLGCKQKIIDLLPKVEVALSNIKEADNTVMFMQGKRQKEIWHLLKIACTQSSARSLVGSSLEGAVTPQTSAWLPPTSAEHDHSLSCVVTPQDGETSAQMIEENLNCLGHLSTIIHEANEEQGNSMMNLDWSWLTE
The settings on record: at 0.1 µM.

Experiment [7] concerns the target T2, Inhibitor of nuclear factor kappa-B kinase subunit alpha (Homo sapiens). The settings on record: at 1 µM.
The target in experiment [8] is T3, Inhibitor of nuclear factor kappa-B kinase subunit beta (Homo sapiens) (UniProt O14920).
T3 sequence (whole entry): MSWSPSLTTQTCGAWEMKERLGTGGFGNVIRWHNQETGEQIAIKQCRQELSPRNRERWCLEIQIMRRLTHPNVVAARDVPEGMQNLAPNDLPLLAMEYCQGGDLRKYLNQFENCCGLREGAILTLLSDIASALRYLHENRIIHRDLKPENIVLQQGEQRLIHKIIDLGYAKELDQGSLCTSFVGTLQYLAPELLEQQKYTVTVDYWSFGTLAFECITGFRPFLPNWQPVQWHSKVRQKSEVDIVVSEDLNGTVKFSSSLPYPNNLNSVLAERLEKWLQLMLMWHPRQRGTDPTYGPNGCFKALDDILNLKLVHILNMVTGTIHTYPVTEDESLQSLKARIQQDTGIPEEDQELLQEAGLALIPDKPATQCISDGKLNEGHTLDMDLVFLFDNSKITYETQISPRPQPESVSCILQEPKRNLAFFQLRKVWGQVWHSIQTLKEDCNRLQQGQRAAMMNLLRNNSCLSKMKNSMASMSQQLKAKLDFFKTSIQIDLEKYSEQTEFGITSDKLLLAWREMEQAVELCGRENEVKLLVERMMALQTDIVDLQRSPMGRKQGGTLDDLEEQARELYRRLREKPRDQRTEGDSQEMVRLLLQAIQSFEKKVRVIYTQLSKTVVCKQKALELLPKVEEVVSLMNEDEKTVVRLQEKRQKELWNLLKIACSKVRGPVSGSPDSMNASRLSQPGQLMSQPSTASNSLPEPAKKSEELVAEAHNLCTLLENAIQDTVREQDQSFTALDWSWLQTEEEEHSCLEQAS
The note with it: at 0.1 µM.

Experiment [9] has as its target T3, Inhibitor of nuclear factor kappa-B kinase subunit beta (Homo sapiens). The note with it: at 1 µM.
Experiment [10] addresses T4, Inhibitor of nuclear factor kappa-B kinase subunit epsilon (Homo sapiens) (UniProt Q14164).
T4 sequence (whole entry): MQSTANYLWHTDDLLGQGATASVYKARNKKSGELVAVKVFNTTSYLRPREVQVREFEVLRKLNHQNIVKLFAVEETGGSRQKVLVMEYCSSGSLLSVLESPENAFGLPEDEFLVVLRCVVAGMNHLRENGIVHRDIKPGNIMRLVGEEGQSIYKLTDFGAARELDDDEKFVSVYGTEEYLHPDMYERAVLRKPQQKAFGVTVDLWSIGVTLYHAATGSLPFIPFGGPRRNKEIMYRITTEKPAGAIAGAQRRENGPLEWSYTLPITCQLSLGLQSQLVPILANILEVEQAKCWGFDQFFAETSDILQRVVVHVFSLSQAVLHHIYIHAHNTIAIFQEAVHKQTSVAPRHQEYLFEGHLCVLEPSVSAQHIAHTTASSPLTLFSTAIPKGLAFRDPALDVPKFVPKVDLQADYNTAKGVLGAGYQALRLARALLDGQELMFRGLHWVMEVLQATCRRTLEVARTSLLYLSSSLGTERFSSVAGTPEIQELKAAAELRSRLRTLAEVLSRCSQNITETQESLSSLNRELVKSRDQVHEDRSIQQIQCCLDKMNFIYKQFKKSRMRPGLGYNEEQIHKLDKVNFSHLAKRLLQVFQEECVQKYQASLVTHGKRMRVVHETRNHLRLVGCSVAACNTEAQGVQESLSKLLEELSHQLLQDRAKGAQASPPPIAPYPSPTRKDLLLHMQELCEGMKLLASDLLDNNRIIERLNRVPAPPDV
The note with it: at 0.1 µM.

Experiment [11] concerns the target T4, Inhibitor of nuclear factor kappa-B kinase subunit epsilon (Homo sapiens). The settings on record: at 1 µM.
Experiment [12] has as its target T5, Serine/threonine-protein kinase Nek1 (Homo sapiens) (UniProt Q96PY6).
T5 sequence (whole entry): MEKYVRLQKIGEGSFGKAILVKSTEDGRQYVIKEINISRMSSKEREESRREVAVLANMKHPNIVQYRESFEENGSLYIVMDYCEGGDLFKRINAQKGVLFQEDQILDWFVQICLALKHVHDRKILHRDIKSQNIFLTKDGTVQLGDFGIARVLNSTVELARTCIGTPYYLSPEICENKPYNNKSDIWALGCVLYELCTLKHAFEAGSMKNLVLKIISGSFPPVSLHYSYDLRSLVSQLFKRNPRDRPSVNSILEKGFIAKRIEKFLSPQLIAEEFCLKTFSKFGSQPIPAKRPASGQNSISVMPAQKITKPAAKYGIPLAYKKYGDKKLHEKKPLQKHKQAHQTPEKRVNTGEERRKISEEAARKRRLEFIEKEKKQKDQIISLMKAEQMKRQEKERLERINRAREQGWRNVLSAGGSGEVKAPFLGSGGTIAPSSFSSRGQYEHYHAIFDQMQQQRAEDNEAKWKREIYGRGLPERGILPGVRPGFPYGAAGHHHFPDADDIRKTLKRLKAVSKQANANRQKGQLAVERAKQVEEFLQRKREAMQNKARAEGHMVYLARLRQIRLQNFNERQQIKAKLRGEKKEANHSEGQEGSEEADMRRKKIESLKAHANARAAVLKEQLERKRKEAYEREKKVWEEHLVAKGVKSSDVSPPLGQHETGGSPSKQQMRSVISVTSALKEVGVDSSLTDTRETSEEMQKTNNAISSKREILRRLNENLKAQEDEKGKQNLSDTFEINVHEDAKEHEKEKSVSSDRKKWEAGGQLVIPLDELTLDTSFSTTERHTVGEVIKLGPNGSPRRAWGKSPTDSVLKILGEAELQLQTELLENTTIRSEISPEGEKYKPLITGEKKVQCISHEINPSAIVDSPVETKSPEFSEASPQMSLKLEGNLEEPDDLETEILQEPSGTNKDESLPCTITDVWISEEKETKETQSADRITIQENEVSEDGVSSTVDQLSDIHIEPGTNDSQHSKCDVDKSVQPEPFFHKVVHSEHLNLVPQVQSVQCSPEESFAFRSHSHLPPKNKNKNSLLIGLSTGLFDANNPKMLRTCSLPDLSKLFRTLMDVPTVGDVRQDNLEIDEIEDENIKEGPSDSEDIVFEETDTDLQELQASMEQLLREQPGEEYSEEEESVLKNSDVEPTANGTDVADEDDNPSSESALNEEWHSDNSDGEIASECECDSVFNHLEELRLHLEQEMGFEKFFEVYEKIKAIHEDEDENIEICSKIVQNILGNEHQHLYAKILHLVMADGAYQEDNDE
The note with it: at 0.1 µM.

Experiment [13] deals with T5, Serine/threonine-protein kinase Nek1 (Homo sapiens). The settings on record: at 1 µM.
Experiment [14] has as its target T6, Serine/threonine-protein kinase Nek2 (Homo sapiens) (UniProt P51955).
T6 sequence (whole entry): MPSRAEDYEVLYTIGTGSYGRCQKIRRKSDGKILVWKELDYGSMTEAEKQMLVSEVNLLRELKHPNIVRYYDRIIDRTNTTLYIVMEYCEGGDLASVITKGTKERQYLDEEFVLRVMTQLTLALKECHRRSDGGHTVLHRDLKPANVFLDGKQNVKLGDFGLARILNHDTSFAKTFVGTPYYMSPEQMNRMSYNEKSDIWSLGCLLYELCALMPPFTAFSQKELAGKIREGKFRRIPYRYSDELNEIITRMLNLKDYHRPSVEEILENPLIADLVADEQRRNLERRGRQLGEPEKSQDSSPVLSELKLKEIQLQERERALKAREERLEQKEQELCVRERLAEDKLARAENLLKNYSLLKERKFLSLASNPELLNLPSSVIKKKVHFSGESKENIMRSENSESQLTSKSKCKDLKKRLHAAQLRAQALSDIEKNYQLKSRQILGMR
The note with it: at 0.1 µM.

In experiment [15] the target is T6, Serine/threonine-protein kinase Nek2 (Homo sapiens). The note with it: at 1 µM.
The target in experiment [16] is Serine/threonine-protein kinase Nek6 (Homo sapiens) (UniProt Q9HC98). The settings on record: at 0.1 µM.
Experiment [17] shares this target. The settings on record: at 1 µM.
Experiment [18] deals with Serine/threonine-protein kinase Nek7 (Homo sapiens) (UniProt Q8TDX7). The settings on record: at 0.1 µM.
Experiment [19] has the same target. The note with it: at 1 µM.
Experiment [20] addresses T7, Serine/threonine-protein kinase Nek9 (Homo sapiens) (UniProt Q8TD19).
T7 sequence (whole entry): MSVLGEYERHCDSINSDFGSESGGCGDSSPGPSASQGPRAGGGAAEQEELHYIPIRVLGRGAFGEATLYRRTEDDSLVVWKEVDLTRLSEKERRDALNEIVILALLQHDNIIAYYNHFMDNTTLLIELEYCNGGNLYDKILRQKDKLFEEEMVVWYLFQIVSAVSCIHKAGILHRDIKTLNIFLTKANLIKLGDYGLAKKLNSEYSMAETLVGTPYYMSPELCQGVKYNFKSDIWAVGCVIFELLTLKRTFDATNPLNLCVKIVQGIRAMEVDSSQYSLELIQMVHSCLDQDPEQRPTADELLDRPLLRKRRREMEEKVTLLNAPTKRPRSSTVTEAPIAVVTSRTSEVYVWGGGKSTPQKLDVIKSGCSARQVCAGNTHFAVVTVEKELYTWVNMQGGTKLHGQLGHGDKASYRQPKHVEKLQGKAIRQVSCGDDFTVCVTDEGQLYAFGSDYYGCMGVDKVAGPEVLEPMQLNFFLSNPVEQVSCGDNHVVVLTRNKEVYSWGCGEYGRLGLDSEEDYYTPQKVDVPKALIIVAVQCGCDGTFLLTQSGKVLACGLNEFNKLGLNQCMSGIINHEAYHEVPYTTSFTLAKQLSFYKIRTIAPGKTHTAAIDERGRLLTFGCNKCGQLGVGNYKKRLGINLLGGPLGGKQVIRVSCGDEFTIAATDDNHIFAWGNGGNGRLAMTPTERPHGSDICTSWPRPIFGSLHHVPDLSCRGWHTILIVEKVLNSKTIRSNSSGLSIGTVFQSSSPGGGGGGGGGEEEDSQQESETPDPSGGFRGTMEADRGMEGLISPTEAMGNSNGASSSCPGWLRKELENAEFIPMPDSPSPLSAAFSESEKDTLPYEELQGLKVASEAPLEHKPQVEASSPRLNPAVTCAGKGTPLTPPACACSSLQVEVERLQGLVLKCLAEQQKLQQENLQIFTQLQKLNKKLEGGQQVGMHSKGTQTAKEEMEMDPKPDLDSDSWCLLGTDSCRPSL
The settings on record: at 0.1 µM.

Serine/threonine-protein kinase Nek6 (Homo sapiens), sequence (Q9HC98 whole entry): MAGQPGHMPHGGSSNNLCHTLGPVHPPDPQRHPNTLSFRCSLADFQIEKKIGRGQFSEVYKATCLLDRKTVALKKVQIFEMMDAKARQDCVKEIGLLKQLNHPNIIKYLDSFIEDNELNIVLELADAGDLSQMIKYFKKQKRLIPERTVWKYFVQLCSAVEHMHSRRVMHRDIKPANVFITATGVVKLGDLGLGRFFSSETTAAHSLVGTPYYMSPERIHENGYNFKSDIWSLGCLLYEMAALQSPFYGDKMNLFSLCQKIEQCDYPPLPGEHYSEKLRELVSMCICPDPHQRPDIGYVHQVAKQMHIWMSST
Casein kinase II subunit alpha (Homo sapiens), sequence (P68400 whole entry, looked up): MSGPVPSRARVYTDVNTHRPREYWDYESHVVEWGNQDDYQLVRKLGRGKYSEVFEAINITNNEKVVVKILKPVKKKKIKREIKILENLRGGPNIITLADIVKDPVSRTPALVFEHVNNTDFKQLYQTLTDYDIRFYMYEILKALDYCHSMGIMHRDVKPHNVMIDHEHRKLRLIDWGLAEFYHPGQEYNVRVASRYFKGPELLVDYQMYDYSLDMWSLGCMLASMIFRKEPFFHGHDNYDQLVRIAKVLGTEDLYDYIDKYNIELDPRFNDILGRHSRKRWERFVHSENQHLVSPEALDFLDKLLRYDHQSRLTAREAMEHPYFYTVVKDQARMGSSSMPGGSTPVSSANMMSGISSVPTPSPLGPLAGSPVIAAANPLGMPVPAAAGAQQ
Serine/threonine-protein kinase Nek7 (Homo sapiens), sequence (Q8TDX7 whole entry, looked up): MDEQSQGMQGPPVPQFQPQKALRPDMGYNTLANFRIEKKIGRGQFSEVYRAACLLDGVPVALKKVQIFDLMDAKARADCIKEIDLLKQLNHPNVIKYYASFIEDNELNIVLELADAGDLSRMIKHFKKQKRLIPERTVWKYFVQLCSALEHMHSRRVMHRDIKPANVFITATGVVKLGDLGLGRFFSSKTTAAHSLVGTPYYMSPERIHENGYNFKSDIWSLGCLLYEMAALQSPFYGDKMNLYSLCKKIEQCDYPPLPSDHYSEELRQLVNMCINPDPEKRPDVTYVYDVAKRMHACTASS
Sphingosine kinase 1 (Homo sapiens), sequence (Q9NYA1 whole entry): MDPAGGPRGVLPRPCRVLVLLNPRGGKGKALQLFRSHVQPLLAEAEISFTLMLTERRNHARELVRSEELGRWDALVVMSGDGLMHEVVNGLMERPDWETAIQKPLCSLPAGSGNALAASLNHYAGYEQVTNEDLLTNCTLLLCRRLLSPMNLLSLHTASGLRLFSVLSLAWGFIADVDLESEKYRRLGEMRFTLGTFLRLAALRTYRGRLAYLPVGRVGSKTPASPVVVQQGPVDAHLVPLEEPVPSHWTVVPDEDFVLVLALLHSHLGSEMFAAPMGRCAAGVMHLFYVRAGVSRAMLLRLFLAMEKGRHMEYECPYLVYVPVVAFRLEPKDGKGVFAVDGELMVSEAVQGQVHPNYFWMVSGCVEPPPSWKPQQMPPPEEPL

Regarding `CCOc1ccc2c(-c3ccnc(Nc4cc(OC)cc(C(F)(F)F)c4)n3)cnn2n1`, the inhibition was 1.71% in experiment [1]; 4.25% in [2]; 0% in [3]; 4.76% in experiment [4]; 15.3% in experiment [5]; -1.77% in experiment [6]. Also, the inhibition in experiment [7] is 4.02%; in experiment [8] it was -0.06%; in experiment [9] it was -2.55%; in experiment [10], 2.74%; in [11], 26.5%; in experiment [12], 1.06%. For the same compound, the inhibition in experiment [13] is 2.42%; in experiment [14] it was 1.26%; in experiment [15] it was 0.94%; in experiment [16], -0.49%; in experiment [17] it was 1.7%; in [18], 2.79%. Besides, the values for the inhibition in experiment [19] and in [20] were 2.42% and 3.87%, respectively.

What is called inhibition is the change of the read-out against control, counted positive when it falls.

Source of the values: ChEMBL document CHEMBL1961873, “Compounds: GSK PKIS; Assays: Nanosyn kinase panel” (2012).
